Test results as given in article PMC3218832.

What was measured:
Assay in all cases: protein binding microarray; high values mean tight binding
Conditions in all cases: dsDNA, one strand shown
[1] = target: RELARELA (p65 homodimer) (Homo sapiens, UniProt Q04206 1-307)
[2] = target: p50p50 homodimer (Homo sapiens, UniProt P19838 7-356)
[3] = target: T1, p52p52 homodimer (Homo sapiens, UniProt Q00653 4-332)
T1 sequence: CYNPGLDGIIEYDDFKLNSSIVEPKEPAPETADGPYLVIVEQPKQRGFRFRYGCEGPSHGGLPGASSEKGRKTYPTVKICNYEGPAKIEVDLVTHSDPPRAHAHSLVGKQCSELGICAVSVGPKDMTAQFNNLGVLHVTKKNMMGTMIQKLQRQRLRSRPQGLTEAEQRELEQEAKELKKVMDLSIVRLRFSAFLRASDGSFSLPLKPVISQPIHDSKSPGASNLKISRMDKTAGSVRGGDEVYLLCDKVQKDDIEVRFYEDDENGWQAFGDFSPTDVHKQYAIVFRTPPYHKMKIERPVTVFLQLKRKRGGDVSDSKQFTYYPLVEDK

[4] = target: RELA (p65) subunit of heterodimer;p50 subunit (Homo sapiens;Homo sapiens, UniProt Q04206;P19838 1-307;7-356)
[5] = target: RELA (p65) subunit of heterodimer;p52 subunit (Homo sapiens;Homo sapiens, UniProt Q04206;Q00653 1-307;4-332)
[6] = target: RELB subunit;p50 subunit (Homo sapiens;Homo sapiens, UniProt Q01201;P19838 120-401;7-356)
[7] = target: T2, RELB subunit;p52 subunit (Homo sapiens;Homo sapiens, UniProt Q01201;Q00653 120-401;4-332)
T2 sequence 1: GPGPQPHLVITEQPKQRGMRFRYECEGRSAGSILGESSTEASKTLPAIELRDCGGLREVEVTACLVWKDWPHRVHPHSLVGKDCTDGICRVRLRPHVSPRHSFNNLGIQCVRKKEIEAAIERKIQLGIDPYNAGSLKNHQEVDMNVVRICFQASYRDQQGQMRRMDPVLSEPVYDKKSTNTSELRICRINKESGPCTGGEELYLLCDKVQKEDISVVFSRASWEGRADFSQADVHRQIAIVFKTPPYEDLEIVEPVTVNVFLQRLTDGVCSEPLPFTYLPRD
T2 sequence 2: T1 sequence

[8] = target: C-Rel subunit;p50 subunit (Homo sapiens;Homo sapiens, UniProt Q04864;P19838 1-285;7-356)
[9] = target: T3, C-Rel subunit;p52 subunit (Homo sapiens;Homo sapiens, UniProt Q04864;Q00653 1-285;4-332)
T3 sequence 1: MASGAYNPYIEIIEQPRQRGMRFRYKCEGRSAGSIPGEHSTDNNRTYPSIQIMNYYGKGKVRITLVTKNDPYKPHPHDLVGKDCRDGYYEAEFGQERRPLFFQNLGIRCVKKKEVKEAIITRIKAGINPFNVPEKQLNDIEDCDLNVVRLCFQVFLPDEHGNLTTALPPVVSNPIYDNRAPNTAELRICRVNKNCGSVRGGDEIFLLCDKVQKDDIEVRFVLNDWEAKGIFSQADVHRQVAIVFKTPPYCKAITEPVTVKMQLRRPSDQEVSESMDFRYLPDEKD
T3 sequence 2: T1 sequence

Sequence of p50p50 homodimer (P19838 7-356): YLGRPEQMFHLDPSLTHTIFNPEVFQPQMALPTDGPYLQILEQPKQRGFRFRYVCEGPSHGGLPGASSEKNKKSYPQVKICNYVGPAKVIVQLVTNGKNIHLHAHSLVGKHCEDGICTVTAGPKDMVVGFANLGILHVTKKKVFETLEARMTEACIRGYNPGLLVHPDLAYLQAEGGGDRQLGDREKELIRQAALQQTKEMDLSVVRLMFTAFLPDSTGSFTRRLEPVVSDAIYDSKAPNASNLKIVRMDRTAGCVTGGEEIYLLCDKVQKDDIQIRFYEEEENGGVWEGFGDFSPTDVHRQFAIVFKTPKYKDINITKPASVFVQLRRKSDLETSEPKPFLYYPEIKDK
Sequence of RELARELA (p65 homodimer) (Q04206 1-307): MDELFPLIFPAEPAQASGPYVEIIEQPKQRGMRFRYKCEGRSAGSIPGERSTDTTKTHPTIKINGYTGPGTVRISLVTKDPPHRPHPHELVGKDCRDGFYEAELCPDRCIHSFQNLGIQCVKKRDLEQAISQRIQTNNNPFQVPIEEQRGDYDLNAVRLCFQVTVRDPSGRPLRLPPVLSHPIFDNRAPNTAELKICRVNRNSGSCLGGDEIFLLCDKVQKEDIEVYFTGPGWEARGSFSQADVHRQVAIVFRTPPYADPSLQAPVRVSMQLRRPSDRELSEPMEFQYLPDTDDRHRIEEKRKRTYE
Sequence of RELA (p65) subunit of heterodimer;p50 subunit (Q04206 1-307, chain 1 of 2): as the sequence (Q04206 1-307) above
Sequence of RELA (p65) subunit of heterodimer;p50 subunit (P19838 7-356, chain 2 of 2): as the sequence (P19838 7-356) above

| Sequence | binding signal [1] | binding signal [2] | binding signal [3] | binding signal [4] | binding signal [5] | binding signal [6] | binding signal [7] | binding signal [8] | binding signal [9] |
| --- | --- | --- | --- | --- | --- | --- | --- | --- | --- |
| GGGTGGCCCCC | -0.733 z-score | 0.527 z-score | 0.796 z-score | 0.639 z-score | 0.996 z-score | 0.399 z-score | 0.74 z-score | 0.773 z-score | 0.833 z-score |
| CGATGGGCCCT | -0.936 z-score | -1.43 z-score | -0.601 z-score | -0.968 z-score | -0.798 z-score | -0.95 z-score | -0.85 z-score | -1.73 z-score | -0.583 z-score |
| GGGAATCTCCT | 2.57 z-score | 0.441 z-score | 1.08 z-score | 0.896 z-score | 0.912 z-score | 0.367 z-score | 0.827 z-score | 0.987 z-score | 1.35 z-score |
| GGAGTCCTCCC | -0.114 z-score | -0.916 z-score | -0.266 z-score | -0.571 z-score | -0.463 z-score | -0.55 z-score | -0.535 z-score | -0.207 z-score | -0.576 z-score |
| AAGGATATCCT | -0.125 z-score | -1.04 z-score | -0.548 z-score | -0.853 z-score | -0.906 z-score | -0.945 z-score | -0.859 z-score | -1.41 z-score | -0.843 z-score |
| GGGGGCGCCCT | 0.992 z-score | 0.922 z-score | 1.68 z-score | 1.43 z-score | 1.58 z-score | 1.12 z-score | 1.33 z-score | 0.776 z-score | 1.34 z-score |
| AGAATGACCCC | -0.278 z-score | -0.204 z-score | -0.112 z-score | -0.177 z-score | -0.287 z-score | -0.428 z-score | -0.388 z-score | -0.442 z-score | -0.311 z-score |
| AGATACCCCCT | 0.103 z-score | 1.43 z-score | 1.19 z-score | 1.36 z-score | 1.5 z-score | 1.38 z-score | 1.84 z-score | 1.13 z-score | 1.24 z-score |
| CGGGTTACCCT | 0.242 z-score | -0.264 z-score | -0.0855 z-score | -0.112 z-score | -0.124 z-score | 0.063 z-score | -0.22 z-score | -0.0809 z-score | -0.0258 z-score |
| AGGTAGGTCCC | -0.0694 z-score | -0.0842 z-score | 0.305 z-score | -0.0951 z-score | 0.0859 z-score | 0.0975 z-score | 0.178 z-score | 0.0304 z-score | 0.122 z-score |
| AAGAAGGTCCT | -0.0161 z-score | -1.4 z-score | -0.396 z-score | -1.13 z-score | -0.801 z-score | -0.786 z-score | -0.511 z-score | -1.3 z-score | -0.718 z-score |
| CGGTTATCCCT | 0.134 z-score | 0.215 z-score | 0.38 z-score | 0.0537 z-score | 0.272 z-score | 0.229 z-score | 0.321 z-score | 0.223 z-score | 0.381 z-score |
| AAGTGAACCCT | -0.647 z-score | -1.09 z-score | -0.646 z-score | -0.987 z-score | -0.763 z-score | -0.923 z-score | -0.758 z-score | -1.27 z-score | -0.88 z-score |
| AAATTTCCCCC | 2.97 z-score | 1.66 z-score | 2.84 z-score | 2.63 z-score | 2.41 z-score | 2.88 z-score | 2.69 z-score | 2.02 z-score | 2.57 z-score |
| CGAAAGTTCCT | 0.451 z-score | -0.747 z-score | -0.53 z-score | -0.689 z-score | -0.651 z-score | -0.963 z-score | -0.709 z-score | -0.537 z-score | -0.406 z-score |
| CGATAATTCCC | 2.04 z-score | 0.948 z-score | 0.738 z-score | 1.43 z-score | 0.974 z-score | 0.871 z-score | 0.87 z-score | 1.51 z-score | 1.12 z-score |
| CAGGGGACCCT | -0.887 z-score | 0.487 z-score | 0.583 z-score | 0.0452 z-score | 0.384 z-score | 0.29 z-score | 0.53 z-score | -0.293 z-score | -0.0494 z-score |
| AAAGTCCCCCT | 0.889 z-score | 1.59 z-score | 1.86 z-score | 2.31 z-score | 1.72 z-score | 2.26 z-score | 2.4 z-score | 1.7 z-score | 1.82 z-score |
| AGAATTGTCCC | 0.95 z-score | 0.906 z-score | 0.873 z-score | 0.803 z-score | 0.85 z-score | 0.82 z-score | 0.675 z-score | 0.87 z-score | 0.604 z-score |
| CAAAGCGTCCT | -0.639 z-score | -1.46 z-score | -0.572 z-score | -0.956 z-score | -0.873 z-score | -0.99 z-score | -0.804 z-score | -1.53 z-score | -0.973 z-score |
| CGAGTTTCCCT | 1.14 z-score | 1.12 z-score | 1.17 z-score | 1.16 z-score | 1.16 z-score | 1.04 z-score | 1.42 z-score | 1.07 z-score | 0.975 z-score |
| AGATGTTTCCC | 1.63 z-score | 0.332 z-score | 0.359 z-score | 0.89 z-score | 0.674 z-score | 0.348 z-score | 0.51 z-score | 1.05 z-score | 0.783 z-score |
| CAAGTTCCCCT | 0.677 z-score | 1.46 z-score | 2.18 z-score | 1.97 z-score | 1.77 z-score | 2.27 z-score | 2.14 z-score | 1.56 z-score | 1.84 z-score |
| GGGTGTTTCCT | 1.42 z-score | 0.575 z-score | 1.06 z-score | 0.736 z-score | 0.987 z-score | 0.102 z-score | 1.16 z-score | 0.695 z-score | 1.43 z-score |
| GAGAAACCCCC | 1.35 z-score | 1.41 z-score | 2.15 z-score | 2.14 z-score | 2 z-score | 1.98 z-score | 2.04 z-score | 1.45 z-score | 2.14 z-score |
| GAAAGTTCCCT | 0.999 z-score | 1.15 z-score | 1.11 z-score | 1.12 z-score | 1.03 z-score | 0.985 z-score | 0.987 z-score | 0.705 z-score | 0.73 z-score |
| AAAAATCCCCT | 2.27 z-score | 1.6 z-score | 3.18 z-score | 2.55 z-score | 2.84 z-score | 3.22 z-score | 2.88 z-score | 2.19 z-score | 3.19 z-score |
| GAGTATATCCT | -0.264 z-score | -1.06 z-score | -0.578 z-score | -0.876 z-score | -0.768 z-score | -1 z-score | -0.866 z-score | -1.36 z-score | -0.891 z-score |
| AAATAAACCCT | -0.478 z-score | 0.0209 z-score | 0.172 z-score | -0.112 z-score | 0.045 z-score | -0.326 z-score | -0.0813 z-score | -0.324 z-score | -0.00628 z-score |
| AGATATTCCCC | 1.8 z-score | 1.31 z-score | 2.2 z-score | 2.03 z-score | 1.99 z-score | 1.8 z-score | 1.96 z-score | 1.64 z-score | 1.71 z-score |
